Where “and” joins values, the source holds several entries; their conditions need not be identical. Equal entries are not always repeated. Records with an inconclusive call do not appear. Calls of active or inactive are those of the source. Unless noted, calls follow the shape of the dose curve; as a rule, active = well fitted curve in the direction sought with a large enough effect in the repeat runs; inconclusive = weak or mixed curves; inactive = no such curve, though single readings can be large; an effect the other way counts as inactive or inconclusive.
What was measured:
[1] = qHTS assay to identify small molecule agonists of the vitamin D receptor (VDR) signaling pathway - cell viability counter screen (AID 743224); also: nearly all actives have a fitted effect of over 50% in size; also: potency is read from the fitted curve at half-maximal effect; as to activity change, negative = cytotoxicity: series mostly up to about 63 µM; % is scaled to controls: 0 for no effect and ±100 for the full control effect
Outline: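 VDR-bla cells, 4 h after plating, exposed to compounds for 16 h at 37C; viability then read in the same wells as CellTiter-Glo luminescence after 30 min at room temperature, following the bla FRET read.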

[2] = qHTS assay to identify small molecule antagonists of the vitamin D receptor (VDR) signaling pathway - cell viability counter screen (AID 743225); also: nearly all actives have a fitted effect of over 50% in size; also: potency is read from the fitted curve at half-maximal effect
Outline: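 Cytotoxicity toward the VDR-bla HEK 293T line was scored by ATP-based CellTiter-Glo luminescence, read in the wells already used for the beta-lactamase readout after 16 h compound treatment under 3 nM 1-alpha,25-dihydroxyvitamin D3 stimulation.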

[3] = qHTS assay to identify small molecule agonists of the endoplasmic reticulum stress response signaling pathway - cell viability counter screen (AID 1159517; calls by dose curve; also: nearly all actives have a fitted effect of over 50% in size; also: potency is read from the fitted curve at half-maximal effect)
Outline: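 Cells, HeLa ESRE-bla; density, 1,500/well; dosing, 5 hr at 37 C, 5% CO2; readout, CellTiter-Glo luminescence after 30 min RT.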

[4] = target: Nuclear receptor ROR-gamma (Homo sapiens) (UniProt P51449); test: qHTS assay to identify small molecule antagonists of the retinoid-related orphan receptor gamma (ROR-gamma) signaling pathway (AID 1159521; also: nearly all actives have a fitted effect of over 50% in size; also: potency is read from the fitted curve at half-maximal effect)
Outline: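 Readout: ONE-Glo luciferase luminescence, 30 min at room temperature. System: Tet-on RORγ CHO, RORE-LUC. Sequence: compound 2 h, doxycycline 1 uM final, 16 h at 37 C.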

[5] = qHTS assay to identify small molecule agonists of the AP-1 signaling pathway (AID 1159526; calls by dose curve; also: % is scaled to controls: 0 for no effect and ±100 for the full control effect)
[6] = qHTS assay to identify small molecule agonists of the RXR signaling pathway - cell viability counter screen (AID 1159529); also: nearly all actives have a fitted effect of over 50% in size; also: potency is read from the fitted curve at half-maximal effect
Outline: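 Tox21 10K compounds were tested for cytotoxicity against GeneBLAzer RXR-alpha HEK 293T cells grown in 2% charcoal-stripped FBS. Exposure lasted 16 hr at 37 C, 5% CO2; viability read by CellTiter-Glo luminescence.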

[7] = qHTS assay to identify small molecule antagonists of the retinoid acid receptor (RAR) signaling pathway - cell viability counter screen (AID 1159551); also: nearly all actives have a fitted effect of over 35% in size; also: potency is read from the fitted curve at half-maximal effect
Outline: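 C3RL4 RARE-luciferase cells, 1,000/well, incubated overnight, then dosed with compound plus 1 uM retinol (final). After 6 hr at 37 C, viability read by CellTiter-Glo ATP luminescence following 30 min at room temperature.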

[8] = qHTS assay to identify small molecule antagonists of the retinoic acid receptor (RAR) signaling pathway (AID 1159552; also: nearly all actives have a fitted effect of over 50% in size; also: potency is read from the fitted curve at half-maximal effect)
Outline: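 Overnight-plated C3RL4 reporter cells get compound, then retinol to 1 uM final; plates sit 6 hr at 37 C, 5% CO2. A luciferase reagent is added and light output recorded after 30 min at room temperature.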

[9] = qHTS assay to identify small molecule agonists of the retinoic acid receptor (RAR) signaling pathway (AID 1159553); also: potency is read from the fitted curve at half-maximal effect
Outline: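 C3RL4 RARE-luciferase cells were seeded at 1,000/well and grown overnight at 37 C, then exposed to compounds for 6 hr at 37 C, 5% CO2. Luciferase reagent was added and luminescence was read after 30 min at room temperature.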

[10] = qHTS assay to identify small molecule antagonists of the estrogen related receptor (ERR) signaling pathway from Tox21 library - cell viability counter screen (AID 1224834); also: nearly all actives have a fitted effect of over 30% in size; also: potency is read from the fitted curve at half-maximal effect
Outline: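 ERR reporter cells, 2,000 per well, rested 6 h, then exposed to compound in DMSO for 17.5 hours at 37 C. Viability read as fluorescence after 30 min with CellTiter-Fluor.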

[11] = qHTS assay to identify small molecule antagonists of the estrogen related receptor (ERR) signaling pathway - cell viability counter screen (AID 1224818); also: series mostly up to about 46 µM; % is scaled to controls: 0 for no effect and ±100 for the full control effect
Outline: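 ERR cells, 2,000 per well, compound added after 6 h and incubated 17.5 h at 37 C. Viability read by CellTiter-Fluor fluorescence after a further 30 min at 37 C.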

[12] = qHTS assay to identify small molecule antagonists of the estrogen related receptor signaling pathway with the pleiotropic PPARgamma coactivator (PGC) cell viability counter screen (AID 1224822; also: series mostly up to about 46 µM; % is scaled to controls: 0 for no effect and ±100 for the full control effect)
Outline: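 PGC/ERR cells rested 6 h, then compound-treated 17.5 h at 37 C. CellTiter-Fluor added for 30 min at 37 C, viability measured by fluorescence intensity.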

[13] = qHTS assay to identify small molecule agonists of the AP-1 signaling pathway - cell viability counter screen (AID 1159525; calls by dose curve; also: nearly all actives have a fitted effect of over 55% in size; also: potency is read from the fitted curve at half-maximal effect)
Outline: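 Luminescent ATP readout (Cell Titer Glo, 30 min RT), normalised to DMSO and tetra n-octyl ammonium bromide controls. Cells were ME-180 AP-1-bla in 0.5% dialyzed FBS Opti-MEM, with a 5 h, 37 °C compound exposure.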

[14] = target: Retinoic acid receptor RXR-alpha (Homo sapiens) (UniProt P19793); test: qHTS assay to identify small molecule agonists of the RXR signaling pathway (AID 1159527; calls by dose curve; also: % is scaled to controls: 0 for no effect and ±100 for the full control effect; nearly all actives have a fitted effect of over 35% in size)
Retinoic acid receptor RXR-alpha (Homo sapiens), sequence (P19793 whole entry, looked up): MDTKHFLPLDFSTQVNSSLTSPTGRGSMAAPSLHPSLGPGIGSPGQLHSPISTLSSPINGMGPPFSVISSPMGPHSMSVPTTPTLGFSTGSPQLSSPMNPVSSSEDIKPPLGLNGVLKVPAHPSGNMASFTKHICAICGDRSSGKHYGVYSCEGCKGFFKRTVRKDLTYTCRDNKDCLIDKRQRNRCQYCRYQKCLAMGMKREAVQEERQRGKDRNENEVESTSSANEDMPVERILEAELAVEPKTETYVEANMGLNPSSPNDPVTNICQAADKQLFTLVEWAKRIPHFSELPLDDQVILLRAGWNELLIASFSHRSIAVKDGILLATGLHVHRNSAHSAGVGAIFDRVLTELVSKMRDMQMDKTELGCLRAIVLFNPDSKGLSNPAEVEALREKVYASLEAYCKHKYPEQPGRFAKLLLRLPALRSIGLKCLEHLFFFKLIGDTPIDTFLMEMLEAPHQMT
Outline: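 Reporter activation is measured as beta-lactamase activity via FRET substrate cleavage (emission 460/530 nm) in HEK 293T cells expressing an RXR-alpha-driven bla construct, following 16 hr compound exposure at 37 C.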

[15] = qHTS assay to identify small molecule antagonists of the retinoid-related orphan receptor gamma (ROR-gamma) signaling pathway - cell viability counter screen (AID 1159520)
Outline: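 Cytotoxicity was read from cellular ATP (CellTiter-Glo luminescence) after 16 hr at 37 C with 1 uM doxycycline induction. The inducer was added 2 hr after compound transfer to Tet-on ROR gamma CHO cells.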

NC(=O)c1ccccc1N
inactive: Potency [1] | Potency [2] | Potency [3] | Potency [4] | Potency [5] | Potency [6] | Potency [7] | Potency [8] | Potency [9] | Potency [10]

CN(C)c1ccc(N=NS(=O)(=O)O)cc1
active: Potency [4] 4.33 µM
inactive: Potency [3] | Potency [5] | Potency [7] | Potency [8] | Potency [11] | Potency [12]

CC(C)(c1cc(Br)c(O)c(Br)c1)c1cc(Br)c(O)c(Br)c1
active: Potency [2] 43.5 µM | Potency [3] 48.8 µM and 15.5 µM | Potency [13] 48.8 µM and 48.9 µM | Potency [6] 54.8 µM and 48.9 µM and 46.3 µM
inactive: Potency [14] | Potency [7] | Potency [8] | Potency [9] | Potency [10]

Clc1ccc(C(Cn2ccnc2)OCc2ccsc2Cl)c(Cl)c1 (centres undefined)
inactive: Potency [1] | Potency [3]
active: Potency [4] 23.7 µM | Potency [10] 21.1 µM

Clc1ccc(C(Cn2ccnc2)OCc2c(Cl)cccc2Cl)c(Cl)c1 (centres undefined)
inactive: Potency [2] | Potency [3] | Potency [7]
active: Potency [4] 13.3 µM | Potency [6] 26.8 µM | Potency [10] 29.8 µM

CC(=O)C=O
inactive: Potency [15] | Potency [4] | Potency [13] | Potency [5] | Potency [14] | Potency [6] | Potency [7] | Potency [8]

COc1ccc(C#N)cc1
inactive: Potency [15] | Potency [4] | Potency [13] | Potency [5] | Potency [14] | Potency [6] | Potency [7] | Potency [8]

CCCCCCCCCCCCN(CCO)CCO
active: Potency [1] 30.8 µM | Potency [2] 43.5 µM | Potency [3] 43.5 µM | Potency [6] 24.4 µM | Potency [7] 68.3 µM | Potency [8] 54.3 µM | Potency [10] 68.3 µM

O=C(c1ccccc1)c1cc(Cl)ccc1O
inactive: Potency [2] | Potency [3] | Potency [4] | Potency [14] | Potency [7] | Potency [8] | Potency [9] | Potency [10]

O=S(O)O
inactive: activity, negative = cytotoxicity [15] 14% [at 19 µM] | activity change, negative = inhibition [4] 7.25% [at 19 µM] | viability change, negative = cytotoxic [13] 5.55% [at 15.8 µM] | activation [5] 2.22% [at 15.8 µM] | activation [14] -2.24% [at 15.8 µM] | activity change, negative = cytotoxicity [6] -0.924% [at 15.8 µM] | activity change, negative = cytotoxicity [7] -0.573% [at 19 µM] | activity, negative = inhibition [8] 5.26% [at 19 µM] | viability change, negative = cytotoxic [10] 0.472% [at 19 µM]

O=C(O)CCn1c2c(c3ccccc31)C[C@H](NS(=O)(=O)c1ccc(F)cc1)CC2
inactive: Potency [2] | Potency [3] | Potency [13] | Potency [6] | Potency [7] | Potency [10]

CC(C(O)c1ccccc1)N(C)CCOC(c1ccccc1)c1ccccc1 (centres undefined)
active: Potency [10] 29.8 µM
inactive: Potency [3] | Potency [7]

CCCCCCC(C)OC(=O)COc1nc(F)c(Cl)c(N)c1Cl (centres undefined)
active: Potency [1] 43.6 µM | Potency [2] 49 µM | Potency [3] 54.9 µM | Potency [13] 49 µM | Potency [6] 34.7 µM

Oc1c(Br)cc(Br)c2cccnc12
active: Potency [1] 3.35 µM | Potency [6] 1.51 µM | Potency [10] 23.7 µM
inactive: Potency [3] | Potency [13] | Potency [9]

Cc1ccc(-n2[nH]c(C)c(N=Nc3cccc(-c4cccc(C(=O)O)c4)c3O)c2=O)cc1C
inactive: Potency [2] | Potency [3] | Potency [14] | Potency [7] | Potency [8]
active: Potency [13] 26.8 µM | Potency [9] 29.8 µM | Potency [10] 29.8 µM

Reference: PubChem BioAssay (Tox21)
